The supplement of paper PMC6411743
± gives the standard deviation of the averaged measurements. The full data set covers some 5,400 targets. This sample favours those with the largest changes.

Compound: Nc1nc2c(ncn2[C@@H]2O[C@H](COP(=O)(O)OP(=O)(O)OP(=O)(O)O)[C@@H](O)[C@H]2O)c(=O)[nH]1 [guanosine triphosphate]
Test: NP40-soluble protein abundance relative to vehicle (solubility fold change) (ratio); higher = more soluble protein in presence of GTP
Protocol: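 Solubility proteome profiling in Jurkat crude lysate. Lysate was treated with Mg-GTP (0.1-10 mM) for 10 min at room temperature and 3 min at 37 °C, then solubilised with 0.8% NP40 and benzonase, followed by ultracentrifugation. Proteins were quantified by TMT10 LC-MS/MS; the value is the NP40-soluble abundance relative to the NP40-processed vehicle, from 3 independent experiments.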

## TGFB1 (UniProt P01137)
UniProt P01137, sequence (P01137 whole entry): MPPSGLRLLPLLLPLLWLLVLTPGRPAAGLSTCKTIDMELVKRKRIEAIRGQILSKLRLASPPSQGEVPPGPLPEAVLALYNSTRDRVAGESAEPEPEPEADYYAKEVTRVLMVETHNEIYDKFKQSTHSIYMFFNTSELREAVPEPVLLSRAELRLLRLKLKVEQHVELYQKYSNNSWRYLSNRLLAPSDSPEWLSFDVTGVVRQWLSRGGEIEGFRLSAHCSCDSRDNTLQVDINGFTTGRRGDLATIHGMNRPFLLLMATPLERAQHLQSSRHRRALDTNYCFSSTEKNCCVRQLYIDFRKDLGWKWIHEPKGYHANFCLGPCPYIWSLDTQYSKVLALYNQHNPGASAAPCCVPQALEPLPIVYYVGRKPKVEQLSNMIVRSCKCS
concentration: 0.1mM
  NP40-soluble protein abundance: 0.926 ± 0.072
concentration: 0.5mM
  NP40-soluble protein abundance: 1.02 ± 0.11
concentration: 1mM
  NP40-soluble protein abundance: 0.908 ± 0.091
concentration: 2mM
  NP40-soluble protein abundance: 0.961 ± 0.092
concentration: 4mM
  NP40-soluble protein abundance: 0.987 ± 0.055
concentration: 6mM
  NP40-soluble protein abundance: 0.958 ± 0.088
concentration: 8mM
  NP40-soluble protein abundance: 0.896 ± 0.11
concentration: 10mM
  NP40-soluble protein abundance: 0.968 ± 0.14

## RBM34 (UniProt P42696)
UniProt P42696, sequence (P42696 whole entry): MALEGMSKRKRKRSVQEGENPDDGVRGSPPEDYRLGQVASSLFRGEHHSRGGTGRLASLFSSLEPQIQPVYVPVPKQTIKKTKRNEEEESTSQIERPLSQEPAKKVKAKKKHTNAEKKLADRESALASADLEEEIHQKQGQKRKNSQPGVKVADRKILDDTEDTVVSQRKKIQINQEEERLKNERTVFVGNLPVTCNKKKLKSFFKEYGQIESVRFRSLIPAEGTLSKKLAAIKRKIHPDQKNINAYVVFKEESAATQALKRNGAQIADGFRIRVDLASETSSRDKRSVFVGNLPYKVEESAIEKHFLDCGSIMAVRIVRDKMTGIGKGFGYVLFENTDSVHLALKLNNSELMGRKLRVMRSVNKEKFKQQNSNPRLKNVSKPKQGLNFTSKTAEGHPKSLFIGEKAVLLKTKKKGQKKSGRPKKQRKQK
concentration: 0.1mM
  NP40-soluble protein abundance: 1.08 ± 0.0039
concentration: 0.5mM
  NP40-soluble protein abundance: 1.05 ± 0.034
concentration: 1mM
  NP40-soluble protein abundance: 1.14 ± 0.028
concentration: 2mM
  NP40-soluble protein abundance: 1.23 ± 0.065
concentration: 4mM
  NP40-soluble protein abundance: 1.41 ± 0.066
concentration: 6mM
  NP40-soluble protein abundance: 1.57 ± 0.12
concentration: 8mM
  NP40-soluble protein abundance: 1.68 ± 0.12
concentration: 10mM
  NP40-soluble protein abundance: 1.83 ± 0.066

## H2AFX (UniProt P16104)
concentration: 0.1mM
  NP40-soluble protein abundance: 0.94 ± 0.014
concentration: 0.5mM
  NP40-soluble protein abundance: 0.955 ± 0.036
concentration: 1mM
  NP40-soluble protein abundance: 1.07 ± 0.068
concentration: 2mM
  NP40-soluble protein abundance: 1.13 ± 0.075
concentration: 4mM
  NP40-soluble protein abundance: 1.2 ± 0.088
concentration: 6mM
  NP40-soluble protein abundance: 1.48 ± 0.16
concentration: 8mM
  NP40-soluble protein abundance: 1.44 ± 0.13
concentration: 10mM
  NP40-soluble protein abundance: 2.26 ± 0.46

## ZBTB24 (UniProt O43167)
UniProt O43167, sequence (O43167 whole entry): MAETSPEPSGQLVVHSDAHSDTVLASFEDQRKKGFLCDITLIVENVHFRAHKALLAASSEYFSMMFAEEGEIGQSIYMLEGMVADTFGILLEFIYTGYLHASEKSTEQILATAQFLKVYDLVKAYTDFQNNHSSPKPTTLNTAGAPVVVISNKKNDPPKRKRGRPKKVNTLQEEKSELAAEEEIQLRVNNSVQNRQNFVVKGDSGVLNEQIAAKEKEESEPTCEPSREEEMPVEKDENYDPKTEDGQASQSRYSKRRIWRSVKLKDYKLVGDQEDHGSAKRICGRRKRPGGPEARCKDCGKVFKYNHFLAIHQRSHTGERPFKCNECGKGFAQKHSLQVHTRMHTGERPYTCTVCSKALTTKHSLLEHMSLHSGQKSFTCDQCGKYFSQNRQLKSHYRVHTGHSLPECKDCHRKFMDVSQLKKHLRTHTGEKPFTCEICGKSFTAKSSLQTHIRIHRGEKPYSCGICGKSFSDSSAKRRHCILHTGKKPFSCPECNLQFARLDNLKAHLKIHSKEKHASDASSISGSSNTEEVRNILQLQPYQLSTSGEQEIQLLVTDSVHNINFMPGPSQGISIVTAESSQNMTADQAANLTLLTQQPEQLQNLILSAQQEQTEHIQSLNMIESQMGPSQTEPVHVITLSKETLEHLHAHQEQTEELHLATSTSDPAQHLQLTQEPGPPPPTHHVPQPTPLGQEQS
concentration: 0.1mM
  NP40-soluble protein abundance: 1.09 ± 0.18
concentration: 0.5mM
  NP40-soluble protein abundance: 1.09 ± 0.2
concentration: 1mM
  NP40-soluble protein abundance: 1.02 ± 0.21
concentration: 2mM
  NP40-soluble protein abundance: 1.05 ± 0.2
concentration: 4mM
  NP40-soluble protein abundance: 1.06 ± 0.24
concentration: 6mM
  NP40-soluble protein abundance: 0.976 ± 0.11
concentration: 8mM
  NP40-soluble protein abundance: 1 ± 0.053
concentration: 10mM
  NP40-soluble protein abundance: 1.08 ± 0.14

## UniProt P35606|P35606-2
UniProt P35606, sequence (P35606 whole entry): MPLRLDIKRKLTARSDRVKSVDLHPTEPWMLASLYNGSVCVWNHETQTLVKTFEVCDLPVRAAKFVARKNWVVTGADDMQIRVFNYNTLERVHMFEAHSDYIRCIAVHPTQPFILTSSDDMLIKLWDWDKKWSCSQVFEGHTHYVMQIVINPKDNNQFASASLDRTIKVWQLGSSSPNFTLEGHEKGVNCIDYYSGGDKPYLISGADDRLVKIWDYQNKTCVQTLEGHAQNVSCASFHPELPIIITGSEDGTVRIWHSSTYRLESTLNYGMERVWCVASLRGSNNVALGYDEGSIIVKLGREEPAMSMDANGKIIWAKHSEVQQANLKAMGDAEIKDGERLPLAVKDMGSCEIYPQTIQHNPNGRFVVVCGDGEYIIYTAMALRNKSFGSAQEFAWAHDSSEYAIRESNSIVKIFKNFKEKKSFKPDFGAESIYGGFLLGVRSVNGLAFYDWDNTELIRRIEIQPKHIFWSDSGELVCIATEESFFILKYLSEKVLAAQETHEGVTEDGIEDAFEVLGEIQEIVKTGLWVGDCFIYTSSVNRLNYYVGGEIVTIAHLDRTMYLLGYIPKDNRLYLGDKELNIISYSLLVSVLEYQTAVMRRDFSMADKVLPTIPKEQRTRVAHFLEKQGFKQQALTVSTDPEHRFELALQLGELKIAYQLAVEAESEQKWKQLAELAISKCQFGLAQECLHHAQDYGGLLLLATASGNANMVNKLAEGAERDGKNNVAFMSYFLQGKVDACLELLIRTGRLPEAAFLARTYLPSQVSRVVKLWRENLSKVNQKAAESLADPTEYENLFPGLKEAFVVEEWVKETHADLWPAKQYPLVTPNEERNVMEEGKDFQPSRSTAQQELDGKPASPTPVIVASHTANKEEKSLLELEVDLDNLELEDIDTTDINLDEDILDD
concentration: 0.1mM
  NP40-soluble protein abundance: 1.04 ± 0.075
concentration: 0.5mM
  NP40-soluble protein abundance: 1.07 ± 0.11
concentration: 1mM
  NP40-soluble protein abundance: 0.994 ± 0.089
concentration: 2mM
  NP40-soluble protein abundance: 1.04 ± 0.12
concentration: 4mM
  NP40-soluble protein abundance: 1.04 ± 0.12
concentration: 6mM
  NP40-soluble protein abundance: 1.03 ± 0.12
concentration: 8mM
  NP40-soluble protein abundance: 1.01 ± 0.097
concentration: 10mM
  NP40-soluble protein abundance: 0.984 ± 0.087
